# “And” between values parts separate entries of the source, which are not always exact repeats. Equal values may be shown once. Some of the results follow. Values without a mark were called inactive. How the calls were made is not given here.
# Target: Lethal factor (Bacillus anthracis) (UniProt P15917)
# Test: Bacillus anthracis LF protease inhibitors, confirmation, biochemical, multiplex microsphere, cherry pick 1 (AID 602142)
# Conditions: multiplex microsphere protease cleavage assay, at 10 µM, hits give high values
# Chain of Lethal factor (Bacillus anthracis) (P15917 whole entry, looked up): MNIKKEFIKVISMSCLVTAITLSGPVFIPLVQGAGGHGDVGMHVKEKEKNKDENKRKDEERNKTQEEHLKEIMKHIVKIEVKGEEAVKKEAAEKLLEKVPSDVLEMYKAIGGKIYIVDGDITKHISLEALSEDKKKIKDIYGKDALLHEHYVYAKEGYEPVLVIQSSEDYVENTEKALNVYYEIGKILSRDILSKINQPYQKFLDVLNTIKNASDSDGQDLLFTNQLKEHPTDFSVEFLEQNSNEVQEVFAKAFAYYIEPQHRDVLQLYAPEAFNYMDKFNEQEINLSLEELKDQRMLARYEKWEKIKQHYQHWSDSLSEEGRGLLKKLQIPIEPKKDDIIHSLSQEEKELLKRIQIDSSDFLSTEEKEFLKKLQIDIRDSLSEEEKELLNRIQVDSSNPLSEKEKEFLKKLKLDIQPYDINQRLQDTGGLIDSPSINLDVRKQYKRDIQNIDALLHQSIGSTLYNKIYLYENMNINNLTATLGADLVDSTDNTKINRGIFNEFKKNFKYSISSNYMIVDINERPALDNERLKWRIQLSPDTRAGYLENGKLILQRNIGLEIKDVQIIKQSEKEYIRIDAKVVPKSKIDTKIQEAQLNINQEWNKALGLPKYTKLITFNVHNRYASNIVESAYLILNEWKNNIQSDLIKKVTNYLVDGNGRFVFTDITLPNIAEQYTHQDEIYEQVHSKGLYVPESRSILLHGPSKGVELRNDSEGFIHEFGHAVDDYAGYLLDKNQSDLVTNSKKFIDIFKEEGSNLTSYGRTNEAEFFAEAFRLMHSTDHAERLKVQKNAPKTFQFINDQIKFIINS
row,Compound,inhibition
1,CCCN1C2CCCC1CC(NC(=O)c1cccc(OC)c1)C2 (configuration not stated),3.1%
2,Brc1ccc2ncnc(NCc3cccnc3)c2c1,-1.9%
3,COc1ccc(Br)cc1CNCCc1cccc(Cl)c1,3.2%
4,COc1ccccc1-n1c(-c2cc(-c3ccco3)[nH]n2)n[nH]c1=S,2.2%
5,COc1ccc(C(=O)Nc2nc(-c3ccc(OC)cc3)c(-c3ccc([N+](=O)[O-])cc3)s2)cc1,15.9%
6,Cc1ccc(-c2nc(-c3cccnc3)sc2CC(=O)Nc2ccc(C)c(Cl)c2)cc1,1.7%
7,Cc1onc(-c2ccccc2Cl)c1C(=O)NCCn1ccc2ccccc21,4.3%
8,O=C(Nc1nnc(CCc2ccccc2)s1)C1CCCO1 (configuration not stated),2.9%
9,COc1cc2cc(CN(CCN3CCCC3)C(=O)Nc3ccccc3Cl)c(=O)[nH]c2cc1OC,-0.1%
10,Clc1ccc(-c2ncc3ccccn23)c(Cl)c1,2.1%
11,COc1ccc(C2CC(c3cccs3)=NN2c2nc(C)c(C(C)=O)s2)cc1OC (configuration not stated),10.5% and 15.1%
12,CC(=O)c1cccc(NC(=O)N2CCCC2C(=O)NCCc2ccccc2)c1 (configuration not stated),4.9%
13,COCc1cc(=O)[nH]c(SC)n1,-4.9%
14,CCCSc1nc2sc3c(c2c(=O)n1-c1ccc(OC)cc1)CCN(C)C3,4.5%
15,CCOc1ccc(NC(=O)CC(Cc2ccc(Cl)cc2)C(=O)O)cc1 (configuration not stated),2.3%
16,COc1ccc(NS(=O)(=O)c2cc(C(=O)Nc3ccccc3C(=O)O)ccc2C)cc1,-2.7%
17,OC(c1ccc(Cl)cc1)C(CN1CCOCC1)c1ccccc1 (configuration not stated),3.2%
18,COc1ccccc1CNC(=O)C1Cc2ccccc2C(=O)O1 (configuration not stated),1.5%
19,Cc1cccc2cc3c(N)c(C(=O)N4CCCc5ccccc54)sc3nc12,13.6%
20,COC(=O)CN(c1nc(C)c(Cl)c(OC)n1)S(=O)(=O)c1ccc(C)cc1,2.2%
21,Cc1ccc2[nH]cc(CCNC(=O)C3CCCCC3)c2c1,3.7%
22,COCCn1nnnc1C(c1cc2ccc(OC)cc2[nH]c1=O)N1CCc2ccccc2C1 (configuration not stated),-6.3%

# From PubChem BioAssay AID602142 (NMMLSC, 2011)
